Screening data (PubChem BioAssay)
DT40 TDP1 CPT – growth inhibition of DT40 Tdp1-/-;hTDP1 cells with camptothecin (screen for TDP1 inhibitors) | chicken DT40 Tdp1-/-;hTDP1 cells + 20 nM CPT, ATP luminescence, 48 h | Potency, µM (titrated, usually from 46.2 µM), for the others: at the top dose activity change, negative = growth inhibition, usual class: inhibitors | 12% of 420,000 active; also: % is scaled to controls: 0 for no effect and ±100 for the full control effect; nearly all actives have a fitted effect of over 55% in size
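Cell growth measured by CellTiter-Glo luminescence after a minimum 48 h, 37 C compound exposure with 20 nM CPT in Tdp1-knockout DT40 cells stably expressing hTDP1, seeded 400/well; qHTS titration format.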
TGFb SMAD3 inh – TGF-b pathway inhibition; AID 588855; 1.2% of 410,000 active; Potency, µM (series often up to 46.1 µM), without a hit: at the highest dose activity, negative = inhibition, actives largely listed as inhibitors; HepG2 CAGA-GFP TGF-b/SMAD3 reporter, GFP fluorescence, 18 h; TGF-beta stimulated, 500 pg/mL final; also: % is scaled to controls: 0 for no effect and ±100 for the full control effect; nearly all actives have a fitted effect of over 65% in size
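Cell-based qHTS in HEPG2 carrying a CAGA-GFP Smad reporter; compounds added before 500 pg/mL final TGF-beta, 18 h incubation at 37 degrees C, GFP fluorescence quantified per cell by imaging cytometry.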
HT1080 IDH1KD tx – toxicity to HT-1080 IDH1 knockdown cells (counter line); HT-1080 IDH1 knockdown viability, ATP luminescence, 48 h; Potency, µM (highest dose often 46.1 µM), inactives show at the highest dose activity, negative = toxicity, actives largely listed as cytotoxic; 2% of 360,000 active; AID 686971;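 also: 0% = DMSO wells and -100% = cell-free medium wells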
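IDH1KD HT-1080 cells, 750/well, RPMI + 5% FBS; compound pinned after 2 h settling; 48 h, 37 °C; CellTiter-Glo luminescence; % activity normalised to DMSO and no-cell wells; curves fitted, classed by r2 and efficacy.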
HepG2 tox – kills HepG2 cells in TGF-b inhibitor counter-screen | AID 588856 | Potency, µM (highest dose often 46.1 µM), without a hit: at the highest dose activity change, negative = cytotoxicity, actives largely listed as cytotoxic | HepG2 CAGA-GFP viability, ATP luminescence, 18 h | 0.76% of 410,000 active
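HepG2 CAGA-GFP cells (1000/well, DMEM with 1% FBS) received compound, then TGF-beta at 500 pg/mL final, and were incubated 18 hours at 37 degrees C. Viability was read by CellTiter-Glo luminescence. Media-only wells were set as complete cell-killing and DMSO as no toxicity.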
HT1080-NT tox – kills 2HG-producing HT-1080-NT fibrosarcoma cells; HT-1080-NT fibrosarcoma viability, CellTiter-Glo ATP luminescence, 48 h; 1.6% of 360,000 active; Potency, µM (highest dose often 46.1 µM), for the others: top-dose activity, negative = less viability, actives largely listed as cytotoxic;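 also: NT is the 2HG producing partner of a matched IDH1 knockdown line; 0% = DMSO-treated cells and -100% = media-only wells without cells; nearly all actives have a fitted effect of over 55% in size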
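HT-1080-NT; 750 cells/well; 5% FBS RPMI; 48 h compound, 37 degrees C; CellTiter-Glo luminescence; curve fitting and curve-class assignment.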
TDP1 cell noCPT – qHTS for Inhibitors of human tyrosyl-DNA phosphodiesterase 1 (TDP1): qHTS in cells in absence of CPT | AID 686978, 2013 | DT40 Tdp1-/- hTDP1 cells, no CPT, ATP luminescence, 48 h | Potency, µM (doses to about 46.2 µM), for inactives: at the highest dose activity change, negative = growth inhibition, actives largely listed as inhibitors | 15% of 420,000 active; also: % is scaled to controls: 0 for no effect and ±100 for the full control effect; nearly all actives have a fitted effect of over 55% in size
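Cells were dispensed at 400 per well, compounds added by pin tool, plates incubated ≥48 hr at 37 °C, then CellTiter-Glo added for 30 min at room temperature before luminescence reading. Line: DT40 Tdp1-/- complemented with hTDP1; camptothecin omitted.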
An asterisk follows results filed as active; ? = inconclusive; . = not tested or not shown; [ ] = dose if it differs, or a comment. Shown are actives, neighbours in structure and some others; about 17% of the full set was active somewhere. Calls follow the shape of the dose curve; as a rule, active = well fitted curve in the direction sought with a large enough effect; inconclusive = small, poorly fitted or top-dose-only effect, or another doubt; inactive = no such curve, though single readings can be large; an effect the other way counts as inactive or inconclusive. Potency is read from the fitted curve at half-maximal effect.

SMILES	DT40 TDP1 CPT	TGFb SMAD3 inh	HT1080 IDH1KD tx	HepG2 tox	HT1080-NT tox	TDP1 cell noCPT
COc1ccc(CCNC(=O)c2cc3c(-c4ccccc4F)nn(C)c3s2)c(OC)c1	6.5µM*	-3%	.	-44%	.	5.8µM*
COc1ccc(NC(=O)CSc2nncs2)cc1S(=O)(=O)N1CCCCC1	-20%	10%	-4%	-11%	3%	5%
O=C(CSc1nnc(-c2c[nH]c3ccccc23)o1)N(Cc1ccccc1)c1ccc(F)cc1	?	?	-29%[9.24 µM]	-43%	?	?
CC(C)c1cc(-c2cc(-c3ccccc3)on2)nc(NC2CCCC2)n1	?	-1%	-2%	-14%	17%	?
Cc1ccc(C2CN=NC23CCc2ccccc2C3=O)cc1 (centres undefined)	26µM*	-7%	-12%	-22%	0%	26µM*
CN(CCO)C(=O)c1cn(C2CCN(Cc3ccc4ccccc4c3)CC2)nn1	16%[9.04 µM]	.	.	.	.	-9%
O=C(Nc1ccc(Cl)cc1)Nc1nc(-c2ccccc2)cs1	?	?	7%	-7%	15%	-19%
CCOc1ccc(NC(=O)c2cccc3ccccc23)cc1	12µM*	22%	-20%	6%	-4%	8.2µM*
O=C(NCc1ccccc1OC(F)(F)F)C1CCC(=O)N(CCc2ccccn2)C1 (centres undefined)	10%	20%	14%	4%	16%	6%
OCCN(Cc1ccccc1)c1ncnc2sccc12	?	-24%	-18%	-2%	-14%	13µM*
CCN(CC)Cc1c(C(=O)N2CCc3ccccc3C2)nc2ccc(Cl)cn12	16%	9%	5%	-17%	6%	-15%
CCNc1ncc2nc(-c3cccc(C#N)c3)c(=O)n(Cc3cccc(OC)c3)c2n1	10%	.	.	.	.	1%
C#C[C@]1(OC(C)=O)CCC2C3CCC4=CC(=O)CC[C@@H]4C3CC[C@@]21C (some centres undefined)	?	1%	-2%	-29%	0%	23µM*
CCOc1ccccc1N1CCN(C(=O)c2cccc(-c3ccc(O)cc3)c2)CC1	16µM*	?	-11%	-22%	-17%	?
O=C(c1cc(Br)ccc1O)N1CCN(S(=O)(=O)Cc2ccccc2)CC1	?	?	-3%	-22%	-26%	12µM*
Clc1cccc(N2CCN(c3nc4ccccc4c4nc(-c5cccnc5)nn34)CC2)c1	-8%	-2%	.	-21%	.	?
CCCOP(=O)(OCCC)c1c([N+](=O)[O-])cc(C(F)(F)F)cc1[N+](=O)[O-]	?	?	?	-53%	?	18µM*
CC(C)C[C@H](NC(=O)c1cc2cc(Cl)ccc2n1C)C(=O)N1CCC(C(=O)O)CC1	-26%	5%	2%	-10%	1%	-19%
COc1cccc(NC(=O)CN(C)C(=O)C(Sc2ccccc2)c2ccccc2)c1 (centres undefined)	-25%	-30%	-19%	-5%	0%	?
CC1C(=O)N2CCCc3cc(NC(=O)C(=O)NCc4ccccn4)cc1c32 (centres undefined)	-21%	-13%	-4%	-6%	-2%	-9%
CN1Cc2c(C(=O)OC(C)(C)C)ncn2-c2ccsc2C1=O	0%	.	.	.	.	-4%
S=c1[nH]cc(-c2ccccc2)[nH]1	-2%	-5%	0%	1%	-9%	-11%
Cc1[nH]c2ccccc2c1/C=C/c1cnc2ccccc2n1	?	-28%	.	-30%	.	13µM*
CN(C)CCCNc1c2c(nc3ccccc13)CCC2	?	?	-19%	-35%	-29%	15µM*
O=c1cc(-c2ccc(C3CCCCC3)cc2)[nH][nH]1	?	-2%	-30%	7%	-23%	?
SMILES	DT40 TDP1 CPT	TGFb SMAD3 inh	HT1080 IDH1KD tx	HepG2 tox	HT1080-NT tox	TDP1 cell noCPT
CCOc1ccc(C(=S)N2CCCC2)c(OCC)c1	21µM*	-14%	6%	15%	12%	?
Cn1c(N)c(C(=O)COC(=O)Cc2ccc(F)cc2)c(=O)n(C)c1=O	1%	3%	2%	-5%	1%	-9%
CCOc1ccccc1C(=O)Nc1ccc(S(=O)(=O)N2CCN(C)CC2)cc1	?	12%	1%	0%	-2%	-15%
Cc1ccc2nc(/C(C#N)=C\c3ccc(N4CCCCC4)c([N+](=O)[O-])c3)[nH]c2c1	21µM*	-10%	?	-33%	?	10µM*
Cc1c([N+](=O)[O-])cnc(Sc2ccccc2)c1[N+](=O)[O-]	?	13µM*	?	20µM*	?	9.2µM*
CCOC(=O)c1c2c(n(Cc3ccccc3)c1C)C(=O)C(=O)c1ccccc1-2	0.58µM*	?	?	-106%	23µM*	1.2µM*
COc1cccc2c1c(NC(=O)Nc1ccc(F)cc1F)nn2C	0%	15%	19%	1%	2%	3%
COC(=O)[C@H](CC(C)C)N(Cc1ccccc1)S(=O)(=O)N(Cc1ccccc1)[C@@H](CC(C)C)C(=O)OC	21µM*	?	-3%	-18%	-1%	12µM*
COc1ccc(-n2c(COc3ccc(Cl)cc3)nnc2SCc2ccc(C#N)cc2)cc1	?	?	?	-30%	?	23µM*
COc1ccc(CNC(=O)c2cc3c(-c4ccc(Cl)cc4)nn(C)c3s2)cc1	?	-22%	.	-9%	.	?
Cc1ccc(CNC(=O)C2CCCN(c3nnc(-n4c(C)ccc4C)s3)C2)cc1 (centres undefined)	?	.	.	-11%	.	18µM*
CNc1nc(NCCOc2ccccc2Cl)c2sccc2n1	9.2µM*	?	-22%	-24%	?	9.2µM*
COC(=O)[C@]1(C)N[C@H](c2ccc(SC3CCCCC3)c(OC)c2)[C@@H]2C(=O)N(C)C(=O)[C@@H]21	?	-3%	-1%	4%	6%	12µM*
COc1ccc(-c2csc(C(O)c3ccc(F)c(F)c3)n2)cn1 (centres undefined)	-3%	5%	1%	-13%	-22%	-24%
CC(=O)N1c2ccc(S(=O)(=O)N3CCC(C(=O)NCc4ccc(Cl)cc4)CC3)cc2CC1C (centres undefined)	18µM*	?	-3%	-22%	-23%	?
